# Source: PubChem BioAssay (NCI)
# The panel holds about 83,000 compounds, 20% with a hit somewhere; the sample as a whole holds those more often.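 96-well plates, one dose, 48 hours. Percent growth reported; active if below 10.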 Activity calls are given as the source filed them.
# Test system: SN12C renal
# Test: NCI-60 one-dose screen, 48 h (100 = growth as untreated, 0 = no growth, -100 = all killed)
# Details: 10 µM unless noted
row,Structure (SMILES),growth
1,COC1=CC=CC2(OC)C3(O)CCCc4cccc(c43)N3C(=O)COC132 (stereo unspecified),101% (inactive)
2,C=C1C(=O)O[C@H]2[C@H]1CC/C(COC(=O)N1CCC[C@H]1C(=O)Nc1ccc(OC)c(C(N)=O)c1O)=C\CC[C@@]1(C)O[C@@H]21,12.9% (inactive)
3,Cc1cc(C)nc(NS(=O)(=O)c2ccc(Nc3ccc4c5c(n(CCCN(C)C)c(=O)c4c3)-c3ccccc3C5=O)cc2)n1,85% (inactive)
4,COc1cc(NC(=O)c2cc(O)c(C/C=C(\C)CCC=C(C)C)c(O)c2)cc2c1O[C@]1(C)CC[C@@H](O)C(C)(C)[C@H]1C2,20.5% (inactive)
5,CCCCCCN1C(=O)CN=C1Nc1ccc2cc3ccc(NC4=NCC(=O)N4CCCCCC)cc3nc2c1,26.7% (inactive)
6,Nc1ccc(C2=NN(C(=O)c3cc(-c4ccc(Cl)cc4)nc4ccccc34)C(c3ccccc3)C2)cc1 (stereo unspecified),51.2% (inactive)
7,CN(CCC#N)C(=O)Nc1ccccc1,111% (inactive)
8,C=C(C)[C@@H]1CC[C@]2(C(=O)OCCCC[P+](c3ccccc3)(c3ccccc3)c3ccccc3)CC[C@]3(C)[C@H](CC[C@@H]4[C@@]5(C)CC[C@H](OC(=O)C(Cl)Cl)C(C)(C)[C@@H]5CC[C@]43C)[C@@H]12,-62.2% (active)
9,CSc1cccc(NC(=O)Nc2nc3c(C)cccc3s2)c1,94.3% (inactive)
10,O=C(O)c1cn(C2CC2)c2cc(N3CCN(Cc4nnc(Nc5ccccc5)o4)CC3)c(F)cc2c1=O,109% (inactive)
11,O=C1CS/C(=N/c2nnc(-c3ccc(O)cc3)s2)N1,101% (inactive)
12,COc1ccc2c(c1)C1(C(=O)N2)C(C#N)=C(c2ccccc2)Nc2c1c(-c1ccccc1)nn2-c1ccccc1 (stereo unspecified),1.61% (active)
13,CCN1CCC[C@H]1c1cc(O)c2c(c1OC)C[C@H]1C[C@H]3[C@H](N)C(=O)C(C(N)=O)=C(O)[C@@]3(O)C(=O)C1=C2O,-3.68% (active)
14,O=C(/C(=C/c1ccc([N+](=O)[O-])cc1)SCc1ccccc1)c1ccc(Cl)cc1,-25.4% (active)

# Test system: UO-31 renal
# Test: as above
# Details: 10 µM unless noted
row,Structure (SMILES),growth
1,CCOC(=O)c1cnn(-c2nc(-c3ccc(F)cc3)c(C#N)c(N3CCOCC3)n2)c1N,74.1% (inactive)
2,Cc1c(O)c(=O)ccn1-c1nc2ccccc2s1,47.6% (inactive)
3,Nc1ccc(C2=NN(C(=O)c3cc(-c4ccc(Cl)cc4)nc4ccccc34)C(c3ccc(Cl)cc3)C2)cc1 (stereo unspecified),47.6% (inactive)
4,COc1ccc2nc(-c3ccc(OC)c(OC)c3)cc(-c3nnc(SCC(=O)Nc4ccc(C(C)=O)cc4)o3)c2c1,91.7% (inactive)
5,CNCc1cccc2c1OCCOCCOCCN(CCN1CCOCC1)S(=O)(=O)c1ccc(cc1)-c1cnc(N)c(n1)C(=O)N2,55.6% (inactive)
6,COc1cc(C2=NN(C(C)=O)C(c3cccc(Nc4ccnc5cc(C(F)(F)F)ccc45)c3)C2)cc(OC)c1OC (stereo unspecified),35.8% (inactive)
7,CC(C)CSc1nc(Nc2ccccc2)c(C#N)c(-c2ccc(F)cc2)n1,-3.98% (active)
8,CNc1cccc2c1C(=O)c1cccc(N)c1C2=O,62.1% (inactive)
9,NC(=O)c1ccc(C2C3=C(CCCC3=O)OC3=C2C(=O)c2ccccc2C3=O)cc1 (stereo unspecified),90.6% (inactive)
10,C=CCn1c(SCC(=O)Nc2ccc(C(=O)/C=C/c3ccc(Cl)cc3)cc2)nnc1-c1cc(OC)c(OC)c(OC)c1,66.5% (inactive)
11,C=C1C(=O)O[C@H]2[C@H]1CC/C(C=Nc1c(N)cc(F)cc1Br)=C\CC[C@@]1(C)O[C@@H]21,53.5% (inactive)
12,COc1cc(-c2csc(NC(=O)Nc3ccc(Cl)cc3)n2)cc(OC)c1OC,16.9% (inactive)
13,COc1ccc(C(=O)c2cc(OC)c(C)c(OC)c2)cc1OC(=O)CCl,49.9% (inactive)
14,Nc1c(C(=O)Nc2cccc3ccccc23)sc2nc3c(cc12)COCC3,77% (inactive)
15,CN(C)C(CNc1oc(-c2cccc3ccccc23)nc1C#N)c1ccco1 (stereo unspecified),87.7% (inactive)
16,Cc1cnc(-c2ccc(-c3ccc(NC(=O)Nc4c(F)cc(F)cc4F)cc3F)c3c2C(=O)NC3)[nH]1,50.3% (inactive)
17,COc1ccc(-c2cc(C(=O)N3N=C(c4ccc(N)cc4)CC3c3ccc(OC)cc3)c3cc(OC)ccc3n2)cc1 (stereo unspecified),56.6% (inactive)
18,COc1cc([C@H](C)c2ccc3ccccc3c2)cc(OC)c1OC,42.1% (inactive)
19,O=c1nc(-c2ccccc2)c2cc(-c3ccc(N4CCCC4)nc3)ccc2[nH]1,63.6% (inactive)

row,Structure (SMILES),growth
1,Cc1cccc2nc3c(n12)C(=O)C(=O)c1ccccc1-3,55.8% (inactive)
2,CC(=O)Nc1c(C(=O)Nc2ccccc2)sc2nc3c(cc12)C(OC(C)=O)CCC3 (stereo unspecified),72.9% (inactive)
3,CCN1CCN(c2ccc(NC(=O)Nc3nc4ccc(-c5ccccc5OC)cc4s3)cc2)CC1,-91.6% (active)
4,Cc1cc(Cl)cc(CN(Cc2ccccc2)Cc2c(O)ccc3ccccc23)c1O,62.2% (inactive)
5,COC1=CC=CC2(OC)C3(O)CCCc4cccc(c43)N3C(=O)COC132 (stereo unspecified),82.1% (inactive)
6,C=C1C(=O)O[C@H]2[C@H]1CC/C(COC(=O)N1CCC[C@H]1C(=O)Nc1ccc(OC)c(C(N)=O)c1O)=C\CC[C@@]1(C)O[C@@H]21,41.2% (inactive)
7,Cc1cc(C)nc(NS(=O)(=O)c2ccc(Nc3ccc4c5c(n(CCCN(C)C)c(=O)c4c3)-c3ccccc3C5=O)cc2)n1,88.9% (inactive)
8,COc1cc(NC(=O)c2cc(O)c(C/C=C(\C)CCC=C(C)C)c(O)c2)cc2c1O[C@]1(C)CC[C@@H](O)C(C)(C)[C@H]1C2,-21.5% (active)
9,CCCCCCN1C(=O)CN=C1Nc1ccc2cc3ccc(NC4=NCC(=O)N4CCCCCC)cc3nc2c1,51.7% (inactive)
10,Nc1ccc(C2=NN(C(=O)c3cc(-c4ccc(Cl)cc4)nc4ccccc34)C(c3ccccc3)C2)cc1 (stereo unspecified),49.5% (inactive)
11,CN(CCC#N)C(=O)Nc1ccccc1,87.3% (inactive)
12,C=C(C)[C@@H]1CC[C@]2(C(=O)OCCCC[P+](c3ccccc3)(c3ccccc3)c3ccccc3)CC[C@]3(C)[C@H](CC[C@@H]4[C@@]5(C)CC[C@H](OC(=O)C(Cl)Cl)C(C)(C)[C@@H]5CC[C@]43C)[C@@H]12,-51% (active)
13,CSc1cccc(NC(=O)Nc2nc3c(C)cccc3s2)c1,84.4% (inactive)
14,O=C(O)c1cn(C2CC2)c2cc(N3CCN(Cc4nnc(Nc5ccccc5)o4)CC3)c(F)cc2c1=O,92.5% (inactive)
15,O=C1CS/C(=N/c2nnc(-c3ccc(O)cc3)s2)N1,93.5% (inactive)
16,COc1ccc2c(c1)C1(C(=O)N2)C(C#N)=C(c2ccccc2)Nc2c1c(-c1ccccc1)nn2-c1ccccc1 (stereo unspecified),80.1% (inactive)
17,CCN1CCC[C@H]1c1cc(O)c2c(c1OC)C[C@H]1C[C@H]3[C@H](N)C(=O)C(C(N)=O)=C(O)[C@@]3(O)C(=O)C1=C2O,-5.6% (active)
18,O=C(/C(=C/c1ccc([N+](=O)[O-])cc1)SCc1ccccc1)c1ccc(Cl)cc1,59.5% (inactive)
